RGS7-Gao reg: RGS7-Galphao binding modulators, primary screen, biochemical, multiplexed bead flow cytometry; Guanine nucleotide-binding protein G(o) subunit alpha (Homo sapiens), P09471; actives lie on both sides; binding response (% of control), % at 10 µM; 220,000 compounds, 0.35% hits; AID 1439, 2008; in the data active = binding response below about 49% or above about 150%; inconclusive = no clear call, values can overlap the other calls; inactive = in between;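 also: fluorescent Galphao held in activated GDP-AlF4 state binding bead-coupled RGS7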
Target sequence (P09471 whole entry, looked up): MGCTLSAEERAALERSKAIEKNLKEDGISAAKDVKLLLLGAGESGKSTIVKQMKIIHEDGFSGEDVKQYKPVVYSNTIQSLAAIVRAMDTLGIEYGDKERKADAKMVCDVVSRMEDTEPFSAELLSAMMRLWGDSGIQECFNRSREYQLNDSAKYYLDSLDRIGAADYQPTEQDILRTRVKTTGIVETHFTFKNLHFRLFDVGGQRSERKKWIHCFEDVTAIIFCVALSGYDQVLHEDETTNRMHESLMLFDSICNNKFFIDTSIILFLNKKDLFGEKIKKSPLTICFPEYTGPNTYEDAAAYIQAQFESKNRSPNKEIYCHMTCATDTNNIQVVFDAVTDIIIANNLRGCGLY
RGS4-Gao reg: modulators of RGS4 binding to Galphao, primary screen, biochemical, multiplexed bead flow cytometry; Guanine nucleotide-binding protein G(o) subunit alpha (Homo sapiens), P09471; actives lie on both sides; binding response (% of control), % at 10 µM; 220,000 compounds, 0.33% hits; in the data active = binding response below about 49% or above about 150%; inactive = in between;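 also: fluorescent Galphao activated with aluminum fluoride binding bead-coupled RGS4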
RGS16-Gao: modulators of RGS16 binding to Galphao, primary screen, biochemical, human proteins, multiplexed bead flow cytometry; Regulator of G-protein signaling 16 (Homo sapiens) + Guanine nucleotide-binding protein …; bead-based flow cytometry RGS16-Galphao binding, fluorescence; actives lie on both sides; binding response (% of control), % at 10 µM; 220,000 compounds, 0.38% hits;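 also: Galphao activated by GDP with aluminum fluoride before binding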
GSH fluor: compound fluorescence on glutathione beads, profiling panel, artefact control, biophysical, 488/530 nm, flow cytometry; GSH beads flow cytometry, compound fluorescence 488/530 nm; stronger effect = higher value; 190,000 compounds, 0.25% hits; fluorescence (KMESF) at 10 µM; AID 1776, 2009; in the data active = fluorescence above about 89;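 also: glutathione beads carrying GST-tagged Bcl family fusion proteins plus one bare bead set; values are compound well signal with DMSO vehicle wells as background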
Avidin bead fluor: green autofluorescence of compounds with avidin beads – biophysical, 488/530 nm, flow cytometry, artefact control, profiling panel | compound fluorescence 488/530 nm; stronger effect = higher value | fluorescence (KMESF) at 10 µM | 220,000 compounds, 0.38% hits | AID 1775, 2009; in the data active = fluorescence above about 47
RGS8-Gao: RGS8-Galphao binding modulators, primary screen, biochemical, multiplexed bead flow cytometry. 220,000 compounds, 0.34% hits. actives lie on both sides. response (percent of control binding), % at 10 µM; in the data active = response below about 60% or above about 140%; inactive = in between;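 also: Galphao activated as the GDP aluminium fluoride complex binding bead-coupled RGS8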
RGS-Gao: modulators of RGS–Galpha-o binding, primary screen, biochemical, multiplexed beads, flow cytometry, RGS4/7/8/16/19; RGS4–Galpha-o binding response, % at 10 µM; multiplexed bead flow cytometry; AID 1504, 2009; 1,600 compounds, 99% hits; shares compounds with RGS16-Gao;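 also: fluorescently labeled Galpha-o bound to GDP with aluminium fluoride binding biotinylated RGS beads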
Avidin counter: disruption of biotin probe capture by avidin, counter-screen for RGS protein interaction modulators, biochemical, flow cytometry, bead-based | shares compounds with RGS16-Gao | streptavidin beads, fluorescein-biotin binding | inhibition, % at 10 µM | 1,700 tested, under 10 active | AID 1783, 2009;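 active = inhibition above 50%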;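 also: median green fluorescence of gated singlet beads compared with DMSO control wells; 0% = DMSO wells and 100% = complete loss of bead fluorescence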
RGS8-Gao confirm: RGS8-Galphao binding modulators, confirmation, biochemical, multiplexed bead flow cytometry, single concentration; shares compounds with RGS16-Gao; bead-based flow cytometry RGS8-Galphao binding, fluorescence; actives lie on both sides; binding response (% of control), % at 10 µM; 1,700 compounds, 3% hits; AID 1836, 2009; in the data active = binding response below about 72% or above about 130%; inactive = in between;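 also: Galphao activated as GDP AlF4 complex before binding bead RGS8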
RGS7-Gao confirm: RGS7-Galphao binding modulators, confirmation, biochemical, multiplexed bead flow cytometry, single concentration; bead-based flow cytometry RGS7-Galphao binding; actives lie on both sides; 1,700 compounds, 7.8% hits; response (percent of control binding), % at 10 µM; shares compounds with RGS16-Gao; in the data active = response below about 75% or above about 130%; inactive = in between;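 also: fluorescent Galphao activated with GDP and aluminum fluoride binding bead-coupled RGS7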
RGS16-Gao conf: modulators of RGS16-Galphao protein binding, confirmation, biochemical, single concentration, multiplexed bead flow cytometry. 1,700 compounds, 4% hits. response (% of control binding), % at 10 µM. bead-based flow cytometry; actives lie on both sides. shares compounds with RGS16-Gao; in the data active = response below about 74% or above about 130%; inactive = in between;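 also: Galphao activated as the GDP aluminium fluoride complex binding bead-coupled RGS16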
RGS4-Gao single: modulators of RGS4-Galphao protein binding, confirmation, biochemical, single concentration, multiplexed bead flow cytometry | shares compounds with RGS16-Gao | actives lie on both sides | binding response (% of control), % at 10 µM | 1,700 compounds, 4% hits; in the data active = binding response below about 74% or above about 130%; inactive = in between
RGS19-Gao conf: regulators of RGS19-Galphao binding, confirmation, biochemical, single point, multiplexed bead flow cytometry; 1,700 compounds, 5% hits; AID 1841, 2009; shares compounds with RGS16-Gao; response (percent of control binding), % at 10 µM; bead-based flow cytometry RGS19-Galphao binding; actives lie on both sides; in the data active = response below about 50% or above about 160%; inactive = in between;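 also: 100% = no compound control and 0% = blank background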
Target sequence (P09471 whole entry, looked up): as above
Target sequence (P49795 whole entry, looked up): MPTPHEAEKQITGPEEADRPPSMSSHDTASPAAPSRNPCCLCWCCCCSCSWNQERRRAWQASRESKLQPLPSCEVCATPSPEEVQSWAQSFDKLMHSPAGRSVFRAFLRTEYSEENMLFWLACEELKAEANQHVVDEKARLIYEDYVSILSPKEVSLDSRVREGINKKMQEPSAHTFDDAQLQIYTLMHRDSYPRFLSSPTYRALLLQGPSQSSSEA
* hit, by the source's call; [ ] = another dose, or the depositor's remark. Most compounds without a hit are left out; they make up all but 1.2% or so of the library. Unless noted, no rule for the calls is given here.

`O=P(CCO)(c1ccccc1)c1ccccc1` gave RGS7-Gao reg 166*[activator], RGS4-Gao reg 104, RGS16-Gao 100, GSH fluor 15, Avidin bead fluor 28, RGS8-Gao 90, RGS-Gao 104*, Avidin counter 0, RGS8-Gao confirm 99, RGS7-Gao confirm 101, RGS16-Gao conf 101, RGS4-Gao single 101 and RGS19-Gao conf 108.
Screening CC1=NCCN1CCNC(=O)Nc1ccc(F)cc1 returned RGS7-Gao reg inconclusive, RGS4-Gao reg 119.8, RGS16-Gao 108.7, Avidin bead fluor 8 and RGS8-Gao 113.1.
`O=C(Nc1ccccc1)N1CCCC1` gave GSH fluor 41, Avidin counter 2, RGS8-Gao confirm 97, RGS7-Gao confirm 97, RGS16-Gao conf 98, RGS4-Gao single 96 and RGS19-Gao conf 88.
CCC(=O)N1CCN(c2ccc(NC(=O)c3ccc4c(c3)OCCO4)cc2)CC1 was read as RGS7-Gao reg 94, RGS4-Gao reg 97, RGS16-Gao 101, GSH fluor 11, Avidin bead fluor 3 and RGS8-Gao 100.
Cc1nn(C(=O)c2cccs2)c(C)c1CN1C(=O)c2ccccc2C1=O was read as RGS7-Gao reg 96, RGS4-Gao reg 104, RGS16-Gao 101, GSH fluor 40, Avidin bead fluor 7 and RGS8-Gao 102.
Screening CCC(=O)N1CCN(c2ccc(Cl)cc2NC(=O)c2ccc3c(c2)OCCO3)CC1 returned RGS7-Gao reg 2.0*, RGS4-Gao reg 0.4*, RGS16-Gao -0.4*, GSH fluor 42, Avidin bead fluor -4, RGS8-Gao 6.1*, Avidin counter 2, RGS8-Gao confirm 100, RGS7-Gao confirm 96, RGS16-Gao conf 99, RGS4-Gao single 99 and RGS19-Gao conf 98.
For CCc1cc(C=NC2CCCCC2)c(O)s1 the results were RGS7-Gao reg -28*, RGS4-Gao reg -60*, RGS16-Gao -39*, GSH fluor 11, Avidin bead fluor -5, RGS8-Gao -0.4*, Avidin counter -2, RGS8-Gao confirm 100, RGS7-Gao confirm 96, RGS16-Gao conf 99, RGS4-Gao single 99 and RGS19-Gao conf 112.
For O=c1[nH]c2ccccc2nc1C(F)(F)F the results were RGS7-Gao reg inconclusive, RGS4-Gao reg 173*[activator], RGS16-Gao 167, Avidin bead fluor 6, RGS8-Gao 137, Avidin counter -1, RGS8-Gao confirm 93, RGS7-Gao confirm 89, RGS16-Gao conf 91, RGS4-Gao single 94 and RGS19-Gao conf 101.
Screening CC(NC(=O)Cc1ccc(-c2ccccc2)cc1)c1ccccc1 (stereo unspecified) returned RGS7-Gao reg 263*[activator], RGS4-Gao reg 152*[activator], RGS16-Gao 222, GSH fluor 24, Avidin bead fluor 358*, RGS8-Gao 106, Avidin counter -2, RGS8-Gao confirm 96, RGS7-Gao confirm 123, RGS16-Gao conf 93, RGS4-Gao single 98 and RGS19-Gao conf 100.
For COc1ccc(/C=C(/CC(=O)NCc2ccc(Cl)cc2)c2nc3ccccc3s2)cc1 the results were RGS7-Gao reg 102.0, RGS4-Gao reg 101.7, RGS16-Gao 109.5, GSH fluor 12, Avidin bead fluor 14 and RGS8-Gao 102.6.
Screening N#C/C(=C\c1ccc(Cl)cc1)c1nc2ncccc2[nH]1 returned RGS7-Gao reg 84, RGS4-Gao reg 89, RGS16-Gao -40*, GSH fluor 15, Avidin bead fluor 10, RGS8-Gao 71 and RGS-Gao 89*.
For CCOCCNC(=O)c1ccccc1C(=O)NCCOCC the results were RGS7-Gao reg 99, RGS4-Gao reg 110, RGS16-Gao 123, GSH fluor 9, Avidin bead fluor 16 and RGS8-Gao 102.
Screening Nc1ccc(-c2ccc(N)cc2C(F)(F)F)c(C(F)(F)F)c1 returned RGS7-Gao reg 204*[activator], RGS4-Gao reg 118, RGS16-Gao 110, GSH fluor 24, Avidin bead fluor 123*, RGS8-Gao 101, RGS-Gao 118*, Avidin counter -2, RGS8-Gao confirm 101, RGS7-Gao confirm 101, RGS16-Gao conf 97, RGS4-Gao single 97 and RGS19-Gao conf 105.
Screening CN1CCN(CCP(=O)(c2ccccc2)c2ccccc2)CC1 returned GSH fluor 16, Avidin counter 0, RGS8-Gao confirm 99, RGS7-Gao confirm 97, RGS16-Gao conf 98, RGS4-Gao single 99 and RGS19-Gao conf 97.
O=C(/C=C/c1ccccc1)NNC(=O)C1CC1 was read as GSH fluor 41, Avidin counter 0, RGS8-Gao confirm 95, RGS7-Gao confirm 98, RGS16-Gao conf 93, RGS4-Gao single 94 and RGS19-Gao conf 107.
COc1ccc(OC)c(NC(=O)CN(Cc2ccccc2)S(C)(=O)=O)c1 was read as RGS7-Gao reg 92, RGS4-Gao reg 97, RGS16-Gao 96, GSH fluor 14, Avidin bead fluor 10 and RGS8-Gao 99.

Screens deposited in PubChem by NMMLSC.
